Compounds without any hit were thinned out: in the full panel of roughly 79,000, 15% have a hit. The source made the active and inactive calls. No stated cut-off is given here; in the data, active means growth inhibition above about 70%; inactive means the rest.
Columns and labels:
[1] = NCI Yeast Anticancer Drug Screen. Data for the mec2-1 strain (AID 157); settings: S. cerevisiae mec2-1 strain, stronger effect = higher value
Summary of the method: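 Compounds were applied to mec2-1 yeast cells. Their growth was then compared with that of vehicle-treated cultures to give growth inhibition.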

[2] = NCI Yeast Anticancer Drug Screen. Data for the rad14 strain (AID 159);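 further: 0% = growth of vehicle-treated control cultures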; settings: S. cerevisiae rad14 strain growth inhibition, stronger effect = higher value
Summary of the method: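 Growth inhibition vs vehicle controls; genetically altered yeast strain (DNA damage repair defect) treated with test compounds.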

[3] = NCI Yeast Anticancer Drug Screen. Data for the sgs1 mgt1 strain (AID 161);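 further: 0% = growth of cultures given vehicle only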; settings: S. cerevisiae sgs1 mgt1 strain, stronger effect = higher value
Summary of the method: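 Growth of a repair-deficient yeast mutant was monitored after compound treatment and expressed as inhibition relative to vehicle-treated cultures.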

[4] = NCI Yeast Anticancer Drug Screen. Data for the CLN2oe strain (AID 163);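 further: 0% = growth of vehicle-only control cultures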; settings: S. cerevisiae CLN2oe strain, stronger effect = higher value
Summary of the method: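 Cells of an engineered yeast line with disturbed cell-cycle regulation are treated with compound. Inhibition of growth is then calculated relative to the vehicle-treated reference.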

[5] = NCI Yeast Anticancer Drug Screen. Data for the cln2 rad14 strain (AID 165);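 further: 0% = growth equal to vehicle treated cultures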; settings: S. cerevisiae cln2 rad14 strain, stronger effect = higher value
Summary of the method: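 Strain: cln2 rad14 yeast, altered in cell cycle control and DNA damage repair. Read-out: growth inhibition vs vehicle.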

[6] = NCI Yeast Anticancer Drug Screen. Data for the bub3 strain (AID 167); settings: S. cerevisiae bub3 mutant strain, stronger effect = higher value
Summary of the method: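 Readout: yeast growth inhibition, expressed relative to vehicle-only wells. The test organism is a mutant strain from a panel with lesions in DNA repair or checkpoint genes.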

[7] = NCI Yeast Anticancer Drug Screen. Data for the wt2 strain (AID 169);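 further: 0% = growth of vehicle-treated yeast cultures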; settings: S. cerevisiae wt2 strain growth inhibition, stronger effect = higher value
Summary of the method: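 Growth of compound-treated yeast is measured and expressed as inhibition relative to vehicle-only controls.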

[8] = NCI Yeast Anticancer Drug Screen. Data for the mlh1 strain (AID 171);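 further: 0% = growth of vehicle-treated control cultures of the same strain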; settings: S. cerevisiae mlh1 strain growth inhibition, stronger effect = higher value
Summary of the method: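 Test agents were incubated with yeast bearing a defined DNA damage repair or cell cycle control alteration; values are growth inhibition normalised to vehicle-treated cultures.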

[9] = NCI Yeast Anticancer Drug Screen. Data for the sgs1 strain (AID 173);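 further: 0% = growth of vehicle-only control cultures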; settings: S. cerevisiae sgs1 mutant, stronger effect = higher value
Summary of the method: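 Strain with an altered DNA repair or cell cycle pathway exposed to compound. Growth then measured. Value = inhibition versus vehicle control.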

[10] = NCI Yeast Anticancer Drug Screen. Data for the mlh1 rad18 strain (AID 175); settings: S. cerevisiae mlh1 rad18 strain growth inhibition, stronger effect = higher value
Summary of the method: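 A repair-deficient yeast strain is exposed to test compound, and growth is scored relative to vehicle-treated controls.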

[11] = NCI Yeast Anticancer Drug Screen. Data for the rad18 strain (AID 177); settings: S. cerevisiae rad18 mutant growth inhibition, stronger effect = higher value
Summary of the method: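 DNA-repair-defective yeast; compound treatment; growth inhibition scored against vehicle.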

[12] = NCI Yeast Anticancer Drug Screen. Data for the wt1 strain (AID 149);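 further: 0% = growth of vehicle-treated wt1 cultures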; settings: S. cerevisiae wt1 strain (SPY 50644) growth inhibition, stronger effect = higher value
Summary of the method: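 Growth inhibition read against vehicle controls after compound exposure of the wt1 yeast strain.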

[13] = NCI Yeast Anticancer Drug Screen. Data for the rad50EPP+ strain (AID 151);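 further: 0% = growth of vehicle-treated control cultures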; settings: S. cerevisiae rad50 mutant strain, stronger effect = higher value
Summary of the method: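 Measured: growth inhibition of rad50EPP+ yeast. Reference: vehicle-treated controls. Screen uses strains with defined genetic alterations in DNA damage repair or cell cycle control.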

[14] = NCI Yeast Anticancer Drug Screen. Data for the mgt1 strain (AID 153); settings: S. cerevisiae mgt1 mutant growth inhibition, stronger effect = higher value
Summary of the method: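 Compounds were applied to mgt1 mutant yeast, and growth was then compared against vehicle-treated control cultures to give percent inhibition.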

[15] = NCI Yeast Anticancer Drug Screen. Data for the rad50 strain (AID 155);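 further: 0% = growth of vehicle-only cultures of the same strain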; settings: S. cerevisiae rad50 strain growth inhibition, stronger effect = higher value
Summary of the method: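 Readout: growth inhibition relative to vehicle-treated cultures. Compound exposure was carried out in a genetically defined yeast strain deficient in DNA damage repair.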

[16] = at 5.0 µM (retest, dose inferred, filed as 0.5)
[17] = at 50.0 µM (retest, dose inferred, filed as 5.0)

Measured: growth inhibition

CN(C)Cc1cc(N=Nc2ccc(Cl)cc2)cc(CN(C)C)c1O
inactive: [1]; at 100.0 µM 15% | [2]; at 1.2 µM 12% | [2]; at 3.7 µM 13% | [2]; at 11.0 µM 10% | [2]; at 33.0 µM 11% | [2]; at 100.0 µM 34% | [3]; [16] 1% | [3]; [17] 46% | [4]; at 1.2 µM 23% | [4]; at 3.7 µM 22% | [4]; at 11.0 µM 26% | [4]; at 33.0 µM 26% | [4]; at 100.0 µM 18% | [5]; [16] 39% | [5]; at 50.0 µM 44% | [6]; at 1.2 µM 4% | [6]; at 3.7 µM 2% | [6]; [16] 12% | [6]; at 11.0 µM 2% | [6]; at 33.0 µM 5% | [6]; at 100.0 µM 3% | [7]; at 1.2 µM 5% | [7]; at 3.7 µM 5% | [7]; at 11.0 µM 8% | [7]; at 33.0 µM 15% | [8]; at 1.2 µM 14% | [8]; at 3.7 µM 12% | [8]; at 11.0 µM 12% | [8]; at 33.0 µM 10% | [8]; at 100.0 µM 18% | [9]; at 1.2 µM 4% | [9]; at 3.7 µM 8% | [9]; at 11.0 µM 15% | [9]; at 33.0 µM 26% | [10]; [16] 4% | [11]; at 1.2 µM 7% | [11]; at 3.7 µM 8% | [11]; at 11.0 µM 25% | [11]; at 33.0 µM 15% | [11]; at 100.0 µM 34%
active: [3]; at 50.0 µM 95.2% | [5]; [17] 98% | [6]; [17] 73% | [6]; at 50.0 µM 91.2% | [7]; at 100.0 µM 80% | [9]; at 100.0 µM 95% | [10]; [17] 96% | [10]; at 50.0 µM 90.2%

CCCCCCCCNC(=O)C1=C(C)NC(C)=C(C(=O)NCCCCCCCC)C1
inactive: [12]; at 1.2 µM 2% | [12]; at 3.7 µM 3% | [12]; at 11.0 µM 1% | [12]; at 33.0 µM 0% | [12]; at 100.0 µM 3% | [13]; at 1.2 µM 0% | [13]; at 3.7 µM -1% | [13]; at 11.0 µM 2% | [13]; at 33.0 µM 11% | [13]; at 100.0 µM 25% | [14]; at 1.2 µM 0% | [14]; at 3.7 µM 0% | [14]; at 11.0 µM 1% | [14]; at 33.0 µM -13% | [14]; at 100.0 µM 4% | [15]; at 1.2 µM -4% | [15]; at 3.7 µM -13% | [15]; [16] 8% | [15]; at 11.0 µM -17% | [15]; at 33.0 µM -3% | [15]; [17] 6% | [15]; at 50.0 µM -29.5% | [15]; at 100.0 µM 4% | [1]; at 1.2 µM 0% | [1]; at 3.7 µM 2% | [1]; [16] -7% | [1]; at 11.0 µM 0% | [1]; at 33.0 µM -4% | [1]; [17] 14% | [1]; at 50.0 µM -5.25% | [1]; at 100.0 µM 7% | [2]; at 1.2 µM 1% | [2]; at 3.7 µM 0% | [2]; at 11.0 µM 2% | [2]; at 33.0 µM 4% | [2]; at 100.0 µM 11% | [3]; [16] -7% | [3]; [17] 4% | [3]; at 50.0 µM 0.45% | [4]; at 1.2 µM 4% | [4]; at 3.7 µM 2% | [4]; at 11.0 µM -1% | [4]; at 33.0 µM 0% | [4]; at 100.0 µM 2% | [5]; [16] 42% | [5]; [17] 2% | [5]; at 50.0 µM 35.4% | [6]; at 1.2 µM 0% | [6]; at 3.7 µM 0% | [6]; [16] 35% | [6]; at 11.0 µM 0% | [6]; at 33.0 µM 0% | [6]; [17] -4% | [6]; at 50.0 µM -6.55% | [6]; at 100.0 µM 2% | [7]; at 1.2 µM 1% | [7]; at 3.7 µM 1% | [7]; at 11.0 µM 0% | [7]; at 33.0 µM 1% | [7]; at 100.0 µM 2% | [8]; at 1.2 µM 0% | [8]; at 3.7 µM 2% | [8]; at 11.0 µM 0% | [8]; at 33.0 µM 2% | [8]; at 100.0 µM 8% | [9]; at 1.2 µM 2% | [9]; at 3.7 µM 3% | [9]; at 11.0 µM -3% | [9]; at 33.0 µM 3% | [9]; at 100.0 µM 14% | [10]; [16] 8% | [10]; [17] -5% | [10]; at 50.0 µM -23.8% | [11]; at 1.2 µM -1% | [11]; at 3.7 µM -2% | [11]; at 11.0 µM -4% | [11]; at 33.0 µM -8% | [11]; at 100.0 µM 2%

Source: PubChem BioAssay (NCI)
